15-hLO inh = qHTS Assay for Inhibitors of 15-hLO (15-human lipoxygenase). purified 15hLO-1, xylenol orange hydroperoxide absorbance. Potency, µM (doses to about 57.1 µM), without a hit: at the top dose activity change, negative = inhibition, actives largely listed as inhibitors. 74,000 tested, 1.4% active. AID 887, 2007; note: % is set by controls: 0 for no effect and ±100 for the full control effect; nearly all actives have a fitted effect of over 55% in size
Target sequence (P16050 whole entry, looked up): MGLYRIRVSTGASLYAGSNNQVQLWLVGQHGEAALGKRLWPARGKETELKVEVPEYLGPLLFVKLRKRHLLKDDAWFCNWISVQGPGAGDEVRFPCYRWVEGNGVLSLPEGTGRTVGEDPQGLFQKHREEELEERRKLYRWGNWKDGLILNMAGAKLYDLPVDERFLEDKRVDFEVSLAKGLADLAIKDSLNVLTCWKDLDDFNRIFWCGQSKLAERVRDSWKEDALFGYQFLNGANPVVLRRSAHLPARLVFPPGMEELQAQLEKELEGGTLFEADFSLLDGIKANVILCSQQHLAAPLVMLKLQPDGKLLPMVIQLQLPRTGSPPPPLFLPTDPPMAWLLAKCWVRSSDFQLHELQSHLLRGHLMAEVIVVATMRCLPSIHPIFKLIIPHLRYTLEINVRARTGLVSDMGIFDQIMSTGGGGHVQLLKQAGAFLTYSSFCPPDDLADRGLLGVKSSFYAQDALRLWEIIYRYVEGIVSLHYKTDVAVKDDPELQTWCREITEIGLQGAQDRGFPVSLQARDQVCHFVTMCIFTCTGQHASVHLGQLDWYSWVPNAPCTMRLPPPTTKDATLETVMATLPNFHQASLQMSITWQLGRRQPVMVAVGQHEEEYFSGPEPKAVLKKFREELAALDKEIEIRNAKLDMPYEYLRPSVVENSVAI
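40 nM 15hLO-1 + cpd, 15 min RT; start w/ 50 uM AA (final), 6 min RT; stop/detect w/ 200 uM XO + 300 uM Fe(II) in 50 mM H2SO4, 30 min; A573/A405. Buffer 25 mM Hepes pH 7.5, 0.01% Triton X-100. No-enzyme wells as negative control.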
ERK AVP inh = qHTS Assay for Inhibitors of the ERK Signaling Pathway using a Homogeneous Screening Assay. HEK293-V1b, vasopressin-stimulated pERK AlphaScreen. Potency, µM (titrated, usually from 57.5 µM), inactives show at the top dose activity, negative = inhibition, hits mostly inhibitors. AID 995, 2007. 72,000 tested, 0.99% active; note: % is set by controls: 0 for no effect and ±100 for the full control effect; nearly all actives have a fitted effect of over 55% in size
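V1b-HEK293 cells; cpd 30 min 37C; 25 nM vasopressin 5 min; lyse 10 min; AlphaScreen beads 5 hr RT. Normalized to DMSO basal and 25 nM vasopressin; AC50 by Hill fit.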
HEK293 cAMP ctrl = qHTS Assay for Agonists of the Thyroid Stimulating Hormone Receptor: Activators of Intracellular cAMP Concentrations in Parental HEK 293 | parental HEK293 CNG cAMP sensor, membrane potential fluorescence | Potency, µM (highest dose often 57.1 µM), for the others: at the top dose activation, most hits filed as activators | 73,000 tested, 2.5% active; note: % of control where 0% means no effect; nearly all actives have a fitted effect of over 55% in size
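Parental HEK 293 cells stably expressing a modified CNG channel (no TSHR) report cAMP rise as membrane depolarization. Membrane potential dye with 100 uM RO 20-1724 was loaded for 60 min at room temperature, then compound added for 30 min; fluorescence read at 590 nm.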
TSHR ag = qHTS Assay for Agonists of the Thyroid Stimulating Hormone Receptor; Potency, µM (top dose mostly 57.1 µM), for inactives: top-dose activation, most hits filed as activators; 73,000 tested, 0.48% active; Thyrotropin receptor (Homo sapiens), P16473; HEK293-CNG-TSHR cells (CNG channel as cAMP sensor), membrane potential dye, cAMP; active = well fitted activation curve with a large enough effect in the main read-out, with a control signal flat, not every such curve was filed as active; inconclusive = small, poorly fitted or top-dose-only effect, or a change in a side signal; inactive = no such curve, though single readings can be large or run the other way; % of control where 0% means no effect;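 note: the control signal comes from parental cells without the receptor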
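HEK 293 cells stably expressing TSHR and a cAMP-gated CNG channel; parental CNG-only cells as counterscreen. Cells preloaded 60 min with membrane potential dye plus 100 uM RO 20-1724, then compound 30 min; fluorescence read at 590 nm.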
Caspase-7 inhib = qHTS Assay for Allosteric/Competitive Inhibitors of Caspase-7. P55210. recombinant caspase-7, Ac-DEVD-AFC fluorescence rate. Potency, µM (top dose mostly 57.5 µM), without a hit: at the highest dose activity change, negative = inhibition, most hits filed as inhibitors. 75,000 tested, 0.02% active. AID 889, 2007; active = well fitted inhibition curve with a large enough effect in the main read-out, with a control signal flat, not every such curve was filed as active; inconclusive = small, poorly fitted or top-dose-only effect, or a change in a side signal; note: % of control where 0% means no effect
Casp1 inh = qHTS Assay for Allosteric/Competitive Inhibitors of Caspase-1. AID 900, 2007. 75,000 tested, 0.03% active. P29466. Caspase-1 enzyme, Ac-WEHD-AFC fluorogenic rate. Potency, µM (top dose mostly 57.5 µM), for inactives: top-dose activity change, negative = inhibition, hits mostly inhibitors;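 note: plate controls were vehicle for no effect and no substrate for full effect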
An asterisk follows results filed as active; ? = inconclusive; / = no result shown; [ ] = dose if it differs, or a comment. A selection: hits, their analogues and other compounds. The true share with any hit is near 4.8%. Unless noted, calls come from the whole dose curve; as a rule, active = well fitted curve in the direction sought with a large enough effect; inconclusive = small, poorly fitted or top-dose-only effect, or another doubt; inactive = no such curve, though single readings can be large; an effect the other way counts as inactive or inconclusive. Potency is the fitted concentration of half-maximal effect.

SMILES	15-hLO inh	ERK AVP inh	HEK293 cAMP ctrl	TSHR ag	Caspase-7 inhib	Casp1 inh
O=S(=O)(c1ccccc1)N1CCC2(CCN(C(c3ccccc3)c3ccccc3)CC2)CC1	-4.9%	-1.2%	4.7%	-1.9%	-5.1%	-5.2%
CC1CCc2sc3nc(NCc4ccco4)n4ncnc4c3c2C1 (stereo not given)	-16.1%	?	2.3%	10.3%	-5.7%	-2.5%
CCCS(=O)(=O)c1c(S(=O)(=O)CCC)c2c(N)cccn2c1C(=O)c1ccc(F)cc1	10µM*	?	-22.9%	-22.3%	-28.1%	?
COc1cc(/C=C/C(=O)CC(=O)/C=C/c2ccc(O)c(OC)c2)ccc1O	?	31.6µM*	-19.0%	?	?	?
CCOC(=O)c1cc(C#N)c(SCc2ccc(C#N)cc2)nc1C	2.6%	30.1%	31.6µM*	?	-24.1%	-9.9%
O=C1c2ccccc2C(=O)c2c1ccc(O)c2O	10µM*	?	/	/	-25.7%	-1.4%
O=C(c1ccco1)N1CCN(c2ncnc3c(-c4ccccc4)nsc23)CC1	-19.3%	25.1µM*	28.0%	18.0%	-5.3%	-7.2%
N#CCCn1c(=O)c(-c2cccs2)nc2cnc(Oc3cccc(Cl)c3)nc21	-21.1%	-10.0%	-23.2%	-10.9%	1.7%	-2.9%
Cc1cc(C)n(-c2nc3ccccc3c(=O)n2OCC(=O)N(C)C)n1	-5.4%	5.8%	4.0%	-2.5%	0.3%	2.9%
CCCCCC(=O)O[C@H](CC(=O)O)C[N+](C)(C)C	0.1%[25.6 µM]	5.7%	0.0%	4.7%	-0.1%	0.1%
COC(=O)CC[C@@H](C)[C@H]1CC[C@H]2[C@H]3CC[C@H]4C[C@@H]5CC[C@@]4(C)C3(O5)[C@@H](Br)[C@@H](Br)[C@@]12C	9.2%[11.4 µM]	-0.1%[11.5 µM]	4.9%[11.4 µM]	-1.0%[11.4 µM]	-3.2%[11.5 µM]	0.3%[11.5 µM]
C=CCn1c(SCC(=O)Nc2ccccc2OC)nnc1-c1ccco1	-1.9%	-11.7%	4.0%	7.2%	-1.1%	-1.1%
CC(C)=CCCC(C)CCO (stereo not given)	7.94µM*	15.8%	-11.5%	1.9%	-2.4%	2.8%
COc1ccc(CNc2nc(-c3ccc(N(C)C)cc3)nc3ccccc23)c(OC)c1	10µM*	-13.5%	-21.1%	-20.0%	-13.4%	-12.2%
CC(=O)CC(=O)Nc1ccccc1	1.7%	4.4%	-2.3%	0.9%	-1.5%	-2.1%
COC(=O)c1cc(C(=O)OC)cc(S(=O)(=O)Nc2ccc(Cl)c(N)c2)c1	-10.9%	16.1%	-29.2%	29.5%	-0.2%	-1.2%
N#Cc1c(-c2ccco2)cc(C2CC2)nc1SCC(=O)c1ccccc1	15.8µM*	8.2%	?	?	-20.3%	-11.3%
O=C(c1ccco1)c1cn(CC(=O)N2CCCc3ccccc32)c2ccccc12	?	-20.0%	25.1µM*	?	-1.9%	-1.1%
COc1ccccc1-c1cc(C(F)(F)F)nc(N2CCN(c3ccccc3)CC2)n1	-12.7%	15.2%	11.0%	9.0%[11.4 µM]	1.4%	1.2%
N#Cc1nc(COc2ccc(F)cc2)oc1N1CCN(Cc2ccccc2)CC1	-4.5%	-10.4%	6.31µM*	?	-1.6%	0.4%
CC(=O)NCCNc1ncncc1-c1ccccc1C(F)(F)F	-24.4%	5.0%	?	?	-1.0%	-0.9%
O=S(=O)(c1ccccc1)N1CCC2(CC1)CN(c1ccncc1)C2	-1.1%	43.1%	3.4%	4.5%	1.1%	-1.9%

Screens deposited in PubChem BioAssay by National Center for Advancing Translational Sciences (NCATS).
